We go through 12 molecules from the supplement of paper PMC5940239.

For this assay, the system named is Madurella mycetomatis MM55. Description: percent growth relative to solvent control; higher = less inhibition, active = 20 or less. The note with it: 100 µM; 7 days.
With `COc1ccc(C2=NN(C3CCCCCC3)C(=O)[C@@H]3CC=CC[C@H]23)cc1OCCCCOc1ccc(-c2nn[nH]n2)cc1`, the percent growth is -1.09% (active). Then `CCCn1nnc(NC(=O)COc2ccc(C3CCCCC3)cc2)n1`, with 2.18% (active); and `CCCn1c(NC(=O)c2ccc3ccccc3n2)nc2ccccc21`, with -3.5% (active); and `Cc1cc(C)c2cc(C(=O)NC3CCCCCCC3)[nH]c2c1`, with 2.52% (active). The same measure for `O=C1N(Cc2cc3ccccc3s2)CC2CN(Cc3ccccc3)CCN12` (configuration not stated): 0.636% (active); for `O=C(c1ccc(NCCO)cc1)C1C[C@H]1c1ccc(Cl)cc1` (some centres not stated): 4.06% (active). The same measure for `CNC(=O)c1nn(C)c2c1C(C)(C)Cc1cnc(Nc3ccc(N4CCN(C)CC4)cc3)nc1-2`: 0.489% (active). Regarding `c1cncc(NCc2ccc(-c3cc4ccncc4cc3OC3CCNCC3)s2)c1`, the percent growth is -3.08% (active). Take `COc1cc(CN2CCC3(C=Cc4ccccc43)CC2)cc2c1OCO2`: the percent growth is 4.12% (active). For the molecule `Cc1ncc(-c2ccnc(Nc3ccc(S(C)(=O)=O)cc3)n2)n1C(C)C`, the percent growth was 6.23% (active). In the case of `CN(C)c1cc(NC(=O)Nc2ccccc2)c2ccccc2n1`, the percent growth was 8.07% (active). Consider `c1ccc2c(c1)CN(CC1CC1)CC1(CCN(Cc3c[nH]c4cnccc34)CC1)O2`, for which the percent growth is 5.33% (active).
